{
  "source": "PubChem BioAssay AID1159580",
  "about": "(chemical genetic matrix, 2015)",
  "test": "chemical genetic growth profiling, strain panel (AID 1159580);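 further: tested at 20 µM; growth read once vehicle control cultures reached saturation at 30 °C; 1 = growth at the plate median or of vehicle wells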",
  "settings": "S. cerevisiae deletion strains, growth OD",
  "key": {"[1]": {"settings": "locus YDL101C, strain DUN1, stronger effect = lower value"}, "[2]": {"settings": "locus YHR030C, strain SLT2, stronger effect = lower value"}},
  "note": "Out of some 5,500 compounds screened, about 2,000 (36%) were called active. Roughly 18% stayed inconclusive and do not appear here. The list shows a part of the results. Unmarked numbers belong to inactive results. No stated cut-off is given here; in the data, active means normalized growth mostly below about 0.91 (no sharp cut-off); inconclusive means no clear call, values can overlap the other calls; inactive means mostly above about 0.92.",
  "data": [
    {"smiles": "FC(F)(F)c1ccc(NC(=S)Nc2ccc(C(F)(F)F)cc2Cl)c(Cl)c1", "values": [
      {"measurement": "normalized growth", "setting": "locus YAR019C, strain CDC15, stronger effect = lower value", "result": 0.964},
      {"measurement": "normalized growth", "setting": "locus YBL105C, strain PKC1, stronger effect = lower value", "result": 0.969},
      {"measurement": "normalized growth", "setting": "locus YBR135W, strain CKS1, stronger effect = lower value", "result": 0.955},
      {"measurement": "normalized growth", "setting": "locus YBR136W, strain MEC1, stronger effect = lower value", "result": 0.969},
      {"measurement": "normalized growth", "setting": "locus YBR160W, strain CDC28, stronger effect = lower value", "result": 0.948},
      {"measurement": "normalized growth", "setting": "locus YDL017W, strain CDC7, stronger effect = lower value", "result": 0.965},
      {"measurement": "normalized growth", "setting": "locus YDL028C, strain MPS1, stronger effect = lower value", "result": 0.952},
      {"measurement": "normalized growth", "setting": "[1]", "result": 0.993},
      {"measurement": "normalized growth", "setting": "locus YDL108W, strain KIN28, stronger effect = lower value", "result": 0.946},
      {"measurement": "normalized growth", "setting": "locus YDL132W, strain cdc53, stronger effect = lower value", "result": 0.949},
      {"measurement": "normalized growth", "setting": "locus YDL214C, strain PRR2, stronger effect = lower value", "result": 0.921},
      {"measurement": "normalized growth", "setting": "locus YDR052C, strain DBF4, stronger effect = lower value", "result": 0.979},
      {"measurement": "normalized growth", "setting": "locus YDR054C, strain cdc34, stronger effect = lower value", "result": 0.976},
      {"measurement": "normalized growth", "setting": "locus YDR226W, strain ADK1, stronger effect = lower value", "result": 0.936},
      {"measurement": "normalized growth", "setting": "locus YDR477W, strain SNF1, stronger effect = lower value", "result": 0.938},
      {"measurement": "normalized growth", "setting": "locus YER123W, strain YCK3, stronger effect = lower value", "result": 0.902},
      {"measurement": "normalized growth", "setting": "locus YER133W, strain GLC7, stronger effect = lower value", "result": 0.933},
      {"measurement": "normalized growth", "setting": "locus YFL009W, strain cdc4, stronger effect = lower value", "result": 0.921},
      {"measurement": "normalized growth", "setting": "locus YFL029C, strain CAK1, stronger effect = lower value", "result": 0.968},
      {"measurement": "normalized growth", "setting": "locus YFR003C, strain YPI1, stronger effect = lower value", "result": 0.955},
      {"measurement": "normalized growth", "setting": "locus YFR019W, strain FAB1, stronger effect = lower value", "result": 0.932},
      {"measurement": "normalized growth", "setting": "locus YFR028C, strain CDC14, stronger effect = lower value", "result": 0.953},
      {"measurement": "normalized growth", "setting": "locus YGR040W, strain KSS1, stronger effect = lower value", "result": 0.929},
      {"measurement": "normalized growth", "setting": "locus YGR052W, strain FMP48, stronger effect = lower value", "result": 0.937},
      {"measurement": "normalized growth", "setting": "locus YGR092W, strain DBF2, stronger effect = lower value", "result": 0.911},
      {"measurement": "normalized growth", "setting": "[2]", "result": "0.83 (active)"},
      {"measurement": "normalized growth", "setting": "locus YHR079C, strain IRE1, stronger effect = lower value", "result": 0.948},
      {"measurement": "normalized growth", "setting": "locus YHR082C, strain KSP1, stronger effect = lower value", "result": 0.926},
      {"measurement": "normalized growth", "setting": "locus YHR205W, strain SCH9, stronger effect = lower value", "result": 0.919},
      {"measurement": "normalized growth", "setting": "locus YIL147C, strain SLN1, stronger effect = lower value", "result": 0.962},
      {"measurement": "normalized growth", "setting": "locus YJL095W, strain BCK1, stronger effect = lower value", "result": 0.919},
      {"measurement": "normalized growth", "setting": "locus YJL128C, strain PBS2, stronger effect = lower value", "result": 0.956},
      {"measurement": "normalized growth", "setting": "locus YJL157C, strain FAR1, stronger effect = lower value", "result": 0.928},
      {"measurement": "normalized growth", "setting": "locus YJR016C, strain ILV3, stronger effect = lower value", "result": 0.966},
      {"measurement": "normalized growth", "setting": "locus YJR066W, strain TOR1 (second series), stronger effect = lower value", "result": 0.95},
      {"measurement": "normalized growth", "setting": "locus YJR066W, strain TOR1, stronger effect = lower value", "result": 0.886},
      {"measurement": "normalized growth", "setting": "locus YKL048C, strain ELM1, stronger effect = lower value", "result": 0.946},
      {"measurement": "normalized growth", "setting": "locus YKL067W, strain YNK1, stronger effect = lower value", "result": 0.907},
      {"measurement": "normalized growth", "setting": "locus YKL101W, strain HSL1, stronger effect = lower value", "result": 0.898},
      {"measurement": "normalized growth", "setting": "locus YKL193C, strain SDS22, stronger effect = lower value", "result": 0.954},
      {"measurement": "normalized growth", "setting": "locus YKL203C, strain TOR2, stronger effect = lower value", "result": 1.03},
      {"measurement": "normalized growth", "setting": "locus YLR113W, strain HOG1, stronger effect = lower value", "result": "0.836 (active)"},
      {"measurement": "normalized growth", "setting": "locus YLR133W, strain CKI1, stronger effect = lower value", "result": 0.923},
      {"measurement": "normalized growth", "setting": "locus YLR403W, strain SFP1, stronger effect = lower value", "result": 0.949},
      {"measurement": "normalized growth", "setting": "locus YML070W, strain DAK1, stronger effect = lower value", "result": 0.902},
      {"measurement": "normalized growth", "setting": "locus YMR001C, strain CDC5, stronger effect = lower value", "result": 0.961},
      {"measurement": "normalized growth", "setting": "locus YMR205C, strain PFK2 (second series), stronger effect = lower value", "result": 0.929},
      {"measurement": "normalized growth", "setting": "locus YMR277W, strain FCP1, stronger effect = lower value", "result": 0.944},
      {"measurement": "normalized growth", "setting": "locus YNL006W, strain LST8, stronger effect = lower value", "result": 0.961},
      {"measurement": "normalized growth", "setting": "locus YNL020C, strain ARK1, stronger effect = lower value", "result": 0.887},
      {"measurement": "normalized growth", "setting": "locus YNL161W, strain CBK1, stronger effect = lower value", "result": 0.967},
      {"measurement": "normalized growth", "setting": "locus YNL183C, strain NPR1, stronger effect = lower value", "result": 0.929},
      {"measurement": "normalized growth", "setting": "locus YNL207W, strain RIO2, stronger effect = lower value", "result": 0.948},
      {"measurement": "normalized growth", "setting": "locus YNL222W, strain SSU72, stronger effect = lower value", "result": 0.95},
      {"measurement": "normalized growth", "setting": "locus YNL307C, strain MCK1 (second series), stronger effect = lower value", "result": 0.888},
      {"measurement": "normalized growth", "setting": "locus YOL078W, strain AVO1, stronger effect = lower value", "result": 0.955},
      {"measurement": "normalized growth", "setting": "locus YOL136C, strain PFK27, stronger effect = lower value", "result": 0.908},
      {"measurement": "normalized growth", "setting": "locus YOR061W, strain CKA2, stronger effect = lower value", "result": 0.911},
      {"measurement": "normalized growth", "setting": "locus YOR119C, strain RIO1, stronger effect = lower value", "result": 0.954},
      {"measurement": "normalized growth", "setting": "locus YOR231W, strain MKK1, stronger effect = lower value", "result": 0.92},
      {"measurement": "normalized growth", "setting": "locus YOR329C, strain SCD5, stronger effect = lower value", "result": 0.971},
      {"measurement": "normalized growth", "setting": "locus YPL031C, strain PHO85, stronger effect = lower value", "result": 0.945},
      {"measurement": "normalized growth", "setting": "locus YPL153C, strain RAD53, stronger effect = lower value", "result": 0.927},
      {"measurement": "normalized growth", "setting": "locus YPL204W, strain HRR25, stronger effect = lower value", "result": 0.916},
      {"measurement": "normalized growth", "setting": "locus YPL209C, strain IPL1, stronger effect = lower value", "result": 0.972},
      {"measurement": "normalized growth", "setting": "locus YPL256C, strain CLN2, stronger effect = lower value", "result": 0.929},
      {"measurement": "normalized growth", "setting": "locus YPR025C, strain CCL1, stronger effect = lower value", "result": 0.966},
      {"measurement": "normalized growth", "setting": "locus YPR106W, strain ISR1, stronger effect = lower value", "result": 0.956},
      {"measurement": "normalized growth", "setting": "locus YPR111W, strain DBF20, stronger effect = lower value", "result": 0.929},
      {"measurement": "normalized growth", "setting": "strain NNK1, stronger effect = lower value", "result": 0.959},
      {"measurement": "normalized growth", "setting": "strain TSCII, stronger effect = lower value", "result": 0.97}
    ]},
    {"smiles": "CC(=O)NN(C)c1ccc(C(F)(F)F)cc1[N+](=O)[O-]", "values": [
      {"measurement": "normalized growth", "setting": "locus YAL013W, strain DEP1, stronger effect = lower value", "result": 1.01},
      {"measurement": "normalized growth", "setting": "locus YBR229C, strain ROT2, stronger effect = lower value", "result": 1.01},
      {"measurement": "normalized growth", "setting": "[1]", "result": 1},
      {"measurement": "normalized growth", "setting": "locus YDR150W, strain NUM1, stronger effect = lower value", "result": 0.991},
      {"measurement": "normalized growth", "setting": "locus YEL061C, strain CIN8, stronger effect = lower value", "result": 1.02},
      {"measurement": "normalized growth", "setting": "locus YGR078C, strain PAC10, stronger effect = lower value", "result": 1},
      {"measurement": "normalized growth", "setting": "[2]", "result": 1.11},
      {"measurement": "normalized growth", "setting": "locus YHR087W, strain rtc3, stronger effect = lower value", "result": 1.01},
      {"measurement": "normalized growth", "setting": "locus YJL187C, strain SWE1, stronger effect = lower value", "result": 1.02},
      {"measurement": "normalized growth", "setting": "locus YJR043C, strain POL32, stronger effect = lower value", "result": 1.01},
      {"measurement": "normalized growth", "setting": "locus YJR075W, strain HOC1, stronger effect = lower value", "result": 1},
      {"measurement": "normalized growth", "setting": "locus YKL190W, strain CNB1, stronger effect = lower value", "result": 1.01},
      {"measurement": "normalized growth", "setting": "locus YLR039C, strain RIC1, stronger effect = lower value", "result": 1},
      {"measurement": "normalized growth", "setting": "locus YLR058C, strain SHM2 (second series), stronger effect = lower value", "result": 1.01},
      {"measurement": "normalized growth", "setting": "locus YLR085C, strain ARP6, stronger effect = lower value", "result": 1.04},
      {"measurement": "normalized growth", "setting": "locus YLR262C, strain YPT6, stronger effect = lower value", "result": 0.986},
      {"measurement": "normalized growth", "setting": "locus YML094W, strain GIM5, stronger effect = lower value", "result": 1.02},
      {"measurement": "normalized growth", "setting": "locus YMR219W, strain ESC1, stronger effect = lower value", "result": 1.01},
      {"measurement": "normalized growth", "setting": "locus YMR263W, strain SAP30, stronger effect = lower value", "result": 1.01},
      {"measurement": "normalized growth", "setting": "locus YNL153C, strain GIM3, stronger effect = lower value", "result": 1.01},
      {"measurement": "normalized growth", "setting": "locus YNL298W, strain CLA4 (second series), stronger effect = lower value", "result": 1.01},
      {"measurement": "normalized growth", "setting": "locus YNL322C, strain KRE1, stronger effect = lower value", "result": 1.01},
      {"measurement": "normalized growth", "setting": "locus YNR030W, strain Alg12, stronger effect = lower value", "result": 1.02},
      {"measurement": "normalized growth", "setting": "locus YPL055C, strain LGE1, stronger effect = lower value", "result": 0.989},
      {"measurement": "normalized growth", "setting": "locus YPL241C, strain CIN2, stronger effect = lower value", "result": 1.02},
      {"measurement": "normalized growth", "setting": "locus YPR135W, strain CTF4, stronger effect = lower value", "result": 1.07}
    ]}
  ]
}
